# Source: PubChem BioAssay (NCI)
# The panel holds about 83,000 compounds, 20% with a hit somewhere; the sample as a whole holds those more often.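 Percent growth is the endpoint: 0 to 100 indicates growth inhibition (40 means 60% inhibition), 0 means no net growth, and negative values indicate cell death.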 A number with no mark means an inactive call. Active and inactive are the calls of the source. Rule for the calls: active = growth percent below 10; inactive = the rest.
# Test system: NCI-H522 lung
# Assay: NCI-60 one-dose screen, 48 h (100 = growth as untreated, 0 = no growth, -100 = all killed)
# Settings: 10 µM unless noted
row,SMILES,growth
1,C=C1C(=O)O[C@H]2[C@H]1CC/C(COC(=O)C(=O)c1c[nH]c3ccccc13)=C\CC[C@@]1(C)O[C@@H]21,-62% (active)
2,S=C(c1ccc2c(c1)OCO2)N1CCN(c2ccccc2Cl)CC1,74.8%
3,CC(C)(C)CC(C)(C)Nc1c(-c2ccncc2)nc2cnccn12,87.1%
4,COCCN(C(=O)c1ccc(F)cc1F)c1c(N)n(Cc2ccccc2)c(=O)[nH]c1=O,98.3%
5,Cc1ccc(N(C(=O)CCc2c[nH]c3ccccc23)[C@H](C(=O)Nc2ccc(Cl)cc2)c2cccc([N+](=O)[O-])c2)cc1,64.2%
6,COC(=O)c1c2c(c(C)[n+]([O-])c1C)C(=O)C(NCc1ccc(F)cc1)=CC2=O,-11.6% (active)
7,COc1ccc(Cl)cc1NC(=O)C(Br)C(Br)C(=O)O (configuration not stated),-43.5% (active)
8,O=C1Nc2ccccc2/C1=C/c1cn(C(=O)c2c(Cl)cccc2Cl)c2ccccc12,55.3%
9,COC(=O)/C=C1\S/C(=N\NS(=O)(=O)c2ccc(C)cc2)N(c2ccccc2)C1=O,91.9%
10,CCCCCCCC/C=C\CCCCCCCCOc1ccccc1CC(=O)NCC[N+](C)(C)C,51.1%
11,NC(=S)Nc1cccc(O)c1,93.1%
12,CCCCCS(=O)(=O)Nc1ccc(C(=O)O)cc1,75.4%
13,CCCCCCCCCOc1c(OC)cc(C2CC(=O)Nc3c2c(C)nn3-c2nc3ccccc3[nH]2)cc1OC (configuration not stated),-65.2% (active)
14,C=C1C(=O)O[C@H]2[C@H]1CC/C(CNC(=O)/C=C/c1ccc(Cl)cc1Cl)=C\CC[C@@]1(C)O[C@@H]21,-84.2% (active)
15,NNC(=O)c1nc(N)n(-c2ccc(S(N)(=O)=O)cc2)n1,80.3%
16,C(=N\Nc1ncc(-c2cc3cc4c(cc3o2)OCO4)s1)/c1ccco1,8.73% (active)
17,O=C(/C=C/c1cccc(O)c1)c1cccc(-n2cc(-c3ccc4ccccc4c3)[nH]c2=O)c1,75.9%
18,COc1cc(Cn2ncc3ccc(NC(=O)c4cc5ccccc5oc4=N)cc32)cc(OC)c1OC,20.3%
19,O=C(CC(SCc1ccccc1)c1ccccc1)c1ccccc1 (configuration not stated),111%

row,SMILES,growth
1,CCOc1ccccc1-c1cc(-c2cccs2)c(C#N)c(=O)[nH]1,75.5%
2,N#CC1=C(NC=O)Oc2c(ccc3ccccc23)C1c1ccccc1 (configuration not stated),-2.8% (active)
3,COc1cc(C2CC(c3cc(OC)c(OCCCOc4ccc(-n5c(/C=C/c6ccccc6)nc6ccccc6c5=O)cc4)c(OC)c3)=NO2)cc(OC)c1OC (configuration not stated),91.1%
4,O=C1Nc2ccc(F)cc2C12Nc1cc(Cl)ccc1S2 (configuration not stated),90.9%
5,CCN(CC)CCN1C(=O)c2c(c(C)c3c(oc4cc(O)ccc43)c2C)C1=O,-37.1% (active)
6,O=C(O)c1ccc2c(c1Cl)C(=O)c1ccccc1C2=O,106%
7,CN(c1ccccc1)c1ccc2c(c1)OCCC21CC1Nc1cnccc1C(=O)O (configuration not stated),63.7%
8,CC1O[C@@H](OC2[C@H](OC(=O)/C=C/c3ccc(O)c(O)c3)C(COC3O[C@H](C)C(O)C(O)[C@@H]3O)O[C@@H](OCCc3ccc(O)c(O)c3)[C@H]2O)[C@@H](O)C(O)[C@H]1O (some centres not stated),86.6%
9,O=C(CSc1nnc(-c2ccc(NC(=O)c3cccnc3)cc2)o1)Nc1cccc(Br)c1,41.4%
10,CCN1C(=O)N(CC)C2Nn3c(s/c(=C\c4ccc(Cl)cc4Cl)c3=O)=NC21 (configuration not stated),12.3%
11,COc1ccc(/C=N/C2=C(C#N)C(c3ccc(OC)cc3)c3ccc4ccccc4c3O2)cc1 (configuration not stated),45.5%
12,CCOC(=O)C/C(C)=N\NC(=O)c1ccncc1,95.3%
13,COC(=O)[C@H](CSC)N(C)C(=O)[C@@H]1CSSC[C@@H](NC(=O)c2nc3ccccc3cc2O)C(=O)NCC(=O)N1C,45.9%
14,COc1ccc2[nH]c(O)c(C(=Nc3ccc(N(C)C(=O)CN4CCN(C)CC4)cc3)c3ccccc3)c2c1,67.2%
15,O=[N+]([O-])c1ccc(N2c3ccncc3Sc3ccncc32)cc1,87.8%
16,COc1ccc(CNC(=O)C(O)C(Cc2ccccc2)NC(=O)c2[nH]c3ccccc3c(=O)c2C)cc1OC (configuration not stated),93%
17,N#C/C(=C/C=C/c1cccc(Cl)c1)S(=O)c1ccccc1 (configuration not stated),-89.2% (active)
18,COC(=O)[C@]12CC[C@@H](C)[C@H](C)[C@@H]1C1=CC[C@@H]3[C@@]4(C)C(C=O)=C[C@@](C)(COC(C)=O)C4=CC[C@@]3(C)[C@]1(C)CC2,-30.5% (active)
